Compound activity from PubChem.
D2 antag: HTS Assay for Allosteric Antagonists of the Human D2 Dopamine Receptor: Primary Screen for Antagonists; D(2) dopamine receptor (Homo sapiens), P14416; AID 485344, 2010; HEK293 TREx D2 cells, calcium flux, dopamine EC80; hit rate 2% among 340,000; inhibition, % at 10 µM; in the data active means inhibition above about 30%; inactive means below that, where a call was filed; further: 0% is about no effect
Target sequence (P14416 whole entry, looked up): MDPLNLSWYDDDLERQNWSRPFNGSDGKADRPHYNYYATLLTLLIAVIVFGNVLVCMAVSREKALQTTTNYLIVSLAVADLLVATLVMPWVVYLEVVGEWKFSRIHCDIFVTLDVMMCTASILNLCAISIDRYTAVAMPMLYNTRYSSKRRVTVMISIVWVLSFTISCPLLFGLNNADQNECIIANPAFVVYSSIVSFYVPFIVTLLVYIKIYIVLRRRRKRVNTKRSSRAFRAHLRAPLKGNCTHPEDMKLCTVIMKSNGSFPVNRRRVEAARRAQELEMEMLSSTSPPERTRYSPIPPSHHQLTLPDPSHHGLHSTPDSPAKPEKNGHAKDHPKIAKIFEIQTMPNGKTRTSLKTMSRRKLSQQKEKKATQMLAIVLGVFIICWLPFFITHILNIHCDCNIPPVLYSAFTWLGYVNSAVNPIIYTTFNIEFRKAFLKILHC
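Tetracycline-induced HEK293 TREx cells expressing D2 receptor forced-coupled to calcium signalling, loaded with no-wash calcium dye. Compounds added and calcium flux read 180 s, then dopamine added at EC80 and read a further 180 s.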
D2 PAM-1: HTS Assay for Positive Allosteric Modulators of the Human D2 Dopamine Receptor: Primary Screen for Potentiators. HEK293 T-REx D2, calcium flux, EC20 dopamine potentiation. potentiation, % at 10 µM. hit rate 0.34% among 340,000. AID 485347, 2010;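 active means potentiation over 3 SD above the plate norm, cut at about 30% in these data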; further: 0% is about no effect
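Tetracycline-induced Hek293 Trex D2 cells, force-coupled to calcium, loaded with no-wash calcium dye. Compound added with 180 s kinetic read for agonism, then EC20 dopamine and a further 180 s read for potentiation.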
D2 PAM-2: Beta-Arrestin HTS for Positive Allosteric Modulators of the Human D2 Dopamine Receptor: Potentiators; DiscoveRx D2 beta-arrestin cells, luminescence, 90 min; 100% = 57 uM dopamine signal; hit rate 0.23% among 360,000; potentiation, % (test concentration not listed); in the data active means potentiation above about 50%; inconclusive means mostly about 30% to 49%
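PathHunter D2 cells, attached overnight at 37 deg C, received compound in DMSO plus dopamine at EC20 (50 nM final) for 90 min at 37 deg C. Beta-arrestin recruitment was read as luminescence after 1 h with detection reagent at ambient temperature.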
D2 ag-1: HTS Assay for Allosteric Agonists of the Human D2 Dopamine Receptor: Primary Screen for Agonists | D(2) dopamine receptor (Homo sapiens), P14416 | HEK293 T-REx D2 cells, calcium flux agonist mode | activation, % at 2 µM | hit rate 0.53% among 340,000 | AID 485358, 2010;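 active means activation over 3 SD above normal in the single-dose calcium agonist read, cut at about 30% in these data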; further: 0% is about no effect
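HEK293 Trex D2 cells, tetracycline-induced, o/n 30 C 5% CO2; no-wash Ca dye, RT 30–90 min; 10-cycle baseline, 23 nl cpd added, kinetic Ca read 180 s; agonist hits = positive Ca response.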
D2 ag-2: Beta-Arrestin HTS for Positive Allosteric Modulators of the Human D2 Dopamine Receptor: Agonists; D(2) dopamine receptor (Homo sapiens), P14416; DiscoveRx PathHunter D2 beta-arrestin, luminescence, 90 min; 100% = 57 uM dopamine signal; activation, % (no concentration beside the values); hit rate 0.084% among 360,000; in the data active means activation above about 40%; inconclusive means between about 15% and that limit
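Agonist mode: compounds alone added to overnight-plated D2 PathHunter cells for 90 min at 37 C, with 57 uM final dopamine (EC100) defining full response. Beta-arrestin recruitment detected by chemiluminescent reagent, read after 1 h at ambient temperature.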
The depositor's hits bear a star; u = inconclusive; x = not tested or not shown; ! = not confirmed by another sample. Hits are enriched below; roughly 2.4% of the tested compounds scored in any of these assays.

SMILES | D2 antag | D2 PAM-1 | D2 PAM-2 | D2 ag-1 | D2 ag-2
COc1cc(C#Cc2c(-c3cncn3C)n(C)c3ccc(-c4cnc(N5CCOCC5)nc4)cc23)cc(OC)c1 | x | x | -7 | x | -2
CCN(CC)CCNCc1ccc(-c2ccc(Cl)cc2)o1 | 33* | -24 | -30 | 0 | 1
COc1ccc(NC(=O)c2oc3ccccc3c2NC(=O)C23CC4CC(CC(C4)C2)C3)cc1 | x | 5 | x | 0 | x
O=C(CSCc1ccccc1Br)N/N=C/c1ccc2c(c1)OCO2 | 5 | 18 | 6 | 0 | -1
CCN(CC)CCCNC(=O)C(=O)Nc1ccc2nc3n(c(=O)c2c1)CCCCC3 | x | -2 | x | -1 | x
O=C(c1ccco1)N1N=C2CCCCCC2C1(O)C(F)(F)F (stereo unspecified) | -5 | 32* | 1 | -1 | -3
COC(=O)C1=CO[C@@H](O[C@@H]2O[C@H](CO)[C@@H](O)[C@H](O)[C@H]2O)C2C(CO)=CCC12 (stereo partly specified) | x | x | -50 | x | 2
O=C1CC(c2ccc(OCCCCCOc3ccc(C4CC(=O)NC4=O)cc3)cc2)C(=O)N1 (stereo unspecified) | 37* | 5 | 8 | 0 | 9
COc1ccccc1NCC(O)COc1ccc(C(C)(C)C)cc1 (stereo unspecified) | 7 | 0 | 1 | 0 | 4
CCCCOC(=O)c1ccc(NC(=O)c2cc3c(=O)n4cccc(C)c4nc3s2)cc1 | x | -2 | x | -1 | x
Cc1ccc(C(=O)N2CCC(C(=O)c3ccc(F)cc3)CC2)cc1 | x | x | -20 | x | -2
Cc1ccccc1Nc1nc(N)c(C(=O)c2ccccc2Cl)s1 | x | -4 | x | 0 | x
O=C(CN1CCCC(O)C1)N1c2ccccc2Sc2ccc(C(F)(F)F)cc21 (stereo unspecified) | 1 | -4 | -1 | 1 | -4
O=C(CSc1nccn1Cc1ccccc1)NCc1ccccc1Cl | x | 10 | x | 1 | x
O=C(c1cc2nc(-c3cccs3)cc(C(F)(F)F)n2n1)N1CCCc2ccccc21 | 31* | -3 | -18 | 0 | -2
CCc1ccc(NC(=O)COc2cccc(-n3cnnn3)c2)cc1 | 37* | -29 | -9 | 0 | -2
COc1ccc(/C=C/C(=O)Nc2ccccc2C(F)(F)F)cc1 | 5 | 4 | -10 | -1 | -1
CCOc1ccc(/C=C2\CCC(C3CCCC3)C2=O)cc1 (stereo unspecified) | 37* | -3 | 0 | -1 | 2
O=[N+]([O-])c1ccc2ncnc(N3CCN(Cc4ccc5c(c4)OCO5)CC3)c2c1 | 101* | -19 | -27 | 77* | u
CC(C)c1ccc(S(=O)(=O)NCc2ccc3c(c2)CCN3C(=O)c2ccccc2)cc1 | x | -1 | x | 0 | x
CCOC(=O)C1CCN(S(=O)(=O)c2cnc[nH]2)CC1 | 35* | 4 | -24 | 0 | -4
COc1cc(CNC(=O)c2cc(-c3cc(F)ccc3OCC3CCCO3)n[nH]2)cc(OC)c1 (stereo unspecified) | x | x | 3 | x | 5
Cc1oc2c(c1C(=O)c1ccc(Cl)cc1)C(=O)C(=O)c1ccccc1-2 | 1 | 3 | 109* | 0 | 15
Cc1ccc(CN2C3CCCC2CC(NC(=O)c2ccc(C)cc2)C3)cc1 (stereo unspecified) | 74* | -26 | -20 | -2 | 3
Clc1ccccc1OCCCCN1CCCC1 | -22 | -18 | -26 | -1 | -3
SMILES | D2 antag | D2 PAM-1 | D2 PAM-2 | D2 ag-1 | D2 ag-2
Cc1nc2ccccn2c(=O)c1NC(=O)c1ccc2c(c1)OCO2 | x | x | -10 | x | -1
Cc1nn(-c2ccc(N3CCCC3)nn2)c(C)c1CCC(=O)NCc1ccccc1F | x | 0 | x | 0 | x
CCCCCn1c(=N)n(CC(O)COc2ccccc2OC)c2ccccc21 (stereo unspecified) | 32*! | -10 | -3 | -1 | -4
COc1cccc(C(=O)NCCNC(=O)c2ccco2)c1 | -1 | 4 | -1 | 0 | -3
Cc1ccc(/C=C/C(=O)c2ccc([N+](=O)[O-])o2)cc1 | 1 | 7 | 54* | 1 | 10
O=c1cc(C(Cl)(Cl)Cl)oc2c1ccc1ccccc12 | 23 | -7 | 85* | 0 | 10
CC(C)CCNC(=O)C1CCN(c2nnc(-n3cccc3)s2)CC1 | -7 | 8 | -3 | 1 | -3
COc1cccc(CNC(=O)C2CCCN(S(=O)(=O)c3cn(C)cn3)C2)c1 (stereo unspecified) | x | -3 | x | x | x
COc1ccc(C(=O)C(C)OC(=O)c2sc(C)nc2C)cc1 (stereo unspecified) | 31* | 23 | -2 | 0 | 2
CC(C)C[C@H]1CN=C(Nc2ccccc2)N1CCc1cccc(F)c1 | x | x | -31 | x | -2
Cc1cccc(CS(=O)(=O)Cc2ccc(C(=O)NCc3ccc(Cl)cc3)o2)c1 | x | -9 | x | 0 | x
COc1ccc(-c2nc3scc(CCNS(=O)(=O)c4ccc(F)cc4F)n3n2)cc1OC | x | 3 | x | -1 | x
CN1CCc2c(c3ccccc3n2Cc2ccccc2)C1 | 33* | -21 | -28 | 0 | -2
CC1CC(OCC(O)CN2CCOCC2)CC(C)(C)C1 (stereo unspecified) | 46* | -4 | 1 | 0 | 1
O=C(Nc1ccccc1)C(=O)Nc1ccc2c(c1)N(C(=O)C1CC1)CCC2 | 35* | 1 | -27 | 0 | 3
COc1cc2nc(/C=C/c3ccc(N(C)C)cc3)sc2cc1SC | 24 | -4 | -8 | 67* | -3
Cc1ccc(NC(=O)CNCc2cccs2)c(Br)c1 | 32* | 8 | -5 | 0 | -1
CCC1(NC(C)=O)CC2CC1CC2NC(C)=O (stereo unspecified) | 38* | -19 | -1 | 0 | -4
Cc1ccccc1NC(=O)Nc1nc(CN)cs1 | x | x | -7 | x | -3
C/C(=N\NC(=O)c1cccnc1)c1cc(C)oc1C | 33* | -7 | -8 | 2 | -3
O=C1CC(c2ccncc2)c2cc3c(cc2N1)OCO3 (stereo unspecified) | 37* | 5 | 5 | 1 | -4
Cn1c(Cc2ccccc2)nnc1SCC(=O)N1CCOCC1 | -23 | 3 | -3 | 1 | -2
CNC[C@@H]1OCc2cnnn2CCCC(=O)N([C@H](C)CO)C[C@H]1C | x | x | 4 | x | -1
CC(C)=C(NC(=O)c1ccccc1)C(=O)NC(Cc1ccccc1)C(=O)O (stereo unspecified) | 39* | -2 | -1 | 1 | 1
